The values below come from PubChem BioAssay (NCATS).

A number with no mark means an inactive call. Records with an inconclusive call do not appear. Active and inactive are the calls of the source. Calls come from the whole dose curve; as a rule, active = well fitted curve in the direction sought with a large enough effect; inconclusive = small, poorly fitted or top-dose-only effect, or another doubt; inactive = no such curve, though single readings can be large; an effect the other way counts as inactive or inconclusive.

Assay [1] addresses Glutathione peroxidase 1 (Homo sapiens) (UniProt P07203). Kind of assay: Primary qHTS Assay for Inhibitors of Recombinant Selenoprotein Glutathione Peroxidase 1 (GPX1) (AID 1845191). For activity, negative = inhibition: % is set by controls: 0 for no effect and ±100 for the full control effect. Note: nearly all actives have a fitted effect of over 65% in size. Note: potency is the fitted concentration of half-maximal effect. The procedure, abridged:
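10 nM GPX1 + cpd, 30 min RT; start w/ 1 mM GSH, 0.5 mM cumene hydroperoxide, 0.5 mM NADPH, 100 nM GR, 0.01% BSA; buffer 50 mM Tris-HCl pH 7.5, 2 mM EDTA, 150 mM NaCl; Fl 340/450, 0 & 15 min.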
For orientation: In qHTS, concentration-response curves come from the screen itself.

Assay [2] has as its target Phospholipid hydroperoxide glutathione peroxidase GPX4 (Homo sapiens) (UniProt P36969). Kind of assay: Primary qHTS Assay for Inhibitors of Recombinant Selenoprotein Glutathione Peroxidase 4 (GPX4) (AID 1845192). Note: series mostly up to about 50 µM; % is set by controls: 0 for no effect and ±100 for the full control effect; nearly all actives have a fitted effect of over 65% in size. The procedure, abridged:
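NADPH consumption, followed by fluorescence at 340/450 nm between 0 and 15 min, reports GPX4 activity via coupled glutathione reductase (100 nM). Enzyme 200 nM was pre-exposed to compound 30 min; 0.5 mM cumene hydroperoxide and 1 mM GSH served as substrates.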

Assay [3] concerns the target Luciferin 4-monooxygenase (Photinus pyralis) (UniProt P08659). As to the kind of experiment: Primary firefly luciferase (FLuc) qHTS assay for identification of artifact compounds. (AID 1845220).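 For activity change, negative = inhibition: series mostly up to about 54 µM; plate controls were DMSO vehicle for no effect and no enzyme for full effect.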 Note: nearly all actives have a fitted effect of over 60% in size. Note: potency is the fitted concentration of half-maximal effect. The procedure, abridged:
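FLuc 10 nM; luciferin 10 uM; ATP 10 uM; Tris-acetate pH 7.6, Mg-acetate 10 mM; 15 min RT preincubation; 5 min reaction; luminescence.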

Assay [4] is described as follows: Primary fluorescence-based thiol-reactive (MSTI) qHTS assay for identification of artifact compounds. (AID 1845221).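 For activity change, negative = thiol reactive: series mostly up to about 54 µM; thiol-reactive compounds lower the probe fluorescence signal.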 Note: nearly all actives have a fitted effect of over 65% in size. Note: potency is the fitted concentration of half-maximal effect. The procedure, abridged: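 Reactivity toward the thiol probe MSTI (4 uM) is scored by fluorescence at Ex/Em 525/598 nm after 1 h at room temperature. Acetyl-MSTI and MSTI define the activity scale.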
Assay [5] deals with Nanoluciferase (engineered Oplophorus gracilirostris luciferase). As to the kind of experiment: Primary Nanoluciferase (NLuc) qHTS assay for identification of artifact compounds. (AID 1845222).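 Note: NLuc secreted into diluted conditioned medium of S16 cells; series mostly up to about 54 µM; 0% = DMSO and -100% = no enzyme.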 The procedure, abridged:
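NLuc from S16 cell medium (1:55) plus test compounds, 15 min, room temperature. Luminescence after Nano-Glo (1:100) addition, 5 min.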

Assay [6] is described as follows: Primary redox qHTS assay for identification of artifact compounds. (AID 1845223).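 Note: 0% = DMSO and 100% = reference compound.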 The procedure, abridged:
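Amplex Red (25 uM) and HRP (250 mU/mL) in HBSS, with compounds for 15 min, then 250 uM DTT for 30 min, room temperature, dark. Fluorescence 525/598 nm read; normalized to DMSO and 10 uM DA3003; Hill fit.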

Phospholipid hydroperoxide glutathione peroxidase GPX4 (Homo sapiens), sequence (P36969 whole entry, looked up): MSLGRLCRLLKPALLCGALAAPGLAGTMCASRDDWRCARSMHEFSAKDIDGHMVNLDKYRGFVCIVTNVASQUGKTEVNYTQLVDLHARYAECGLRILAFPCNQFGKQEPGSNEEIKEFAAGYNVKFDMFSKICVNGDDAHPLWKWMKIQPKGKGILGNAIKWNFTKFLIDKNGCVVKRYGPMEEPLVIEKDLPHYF
Glutathione peroxidase 1 (Homo sapiens), sequence (P07203 whole entry, looked up): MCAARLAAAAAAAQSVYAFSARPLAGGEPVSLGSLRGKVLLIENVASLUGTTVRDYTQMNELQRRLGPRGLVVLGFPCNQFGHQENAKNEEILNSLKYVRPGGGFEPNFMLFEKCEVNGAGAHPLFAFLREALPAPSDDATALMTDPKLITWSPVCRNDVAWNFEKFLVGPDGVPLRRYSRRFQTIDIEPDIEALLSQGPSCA

Take `Fc1ccc(-c2nc(-c3ccccc3F)[nH]c2-c2ccncc2)cc1`: the Potency result in assay [1], in assay [2], in assay [3], in assay [4], in assay [5] and in assay [6] was “inactive” in each case.
Consider `Cc1cc(-c2ncc(-c3cccnc3)cc2/C=C/c2ccccc2)cnc1-c1cccnc1`, for which the Potency in assay [1] is 18 µM (active). Also, the Potency result in assay [2], in assay [3], in assay [4], in assay [5] and in assay [6] was “inactive” throughout.
For `Oc1cccc(C2NC(=S)Nc3cccc(F)c32)c1` (configuration not stated), the Potency entry in assay [1], in assay [2], in assay [3], in assay [4], in assay [5] and in assay [6] was “inactive” throughout.
For `C=C(C)C(=O)OC1CC(CO)CCC/C(CO)=C/C2OC(=O)C(=C)C21` (configuration not stated), the Potency entry in assay [1], in assay [2], in assay [3], in assay [4], in assay [5] and in assay [6] was “inactive” each time.
For `N#Cc1ccc(O[C@@H]2c3ccccc3C[C@H]2N2CCC[C@@H](N)C2)c(Cl)c1`, the Potency entry in assay [1], in assay [2], in assay [3], in assay [4], in assay [5] and in assay [6] was “inactive” throughout.
Turning to `C/C=C(\C)C(=O)O[C@@H]1[C@@H](C)[C@]2(O)[C@@H]3C=C(C)C(=O)[C@H]3CC(CO)=C[C@H]2C2C(C)(C)[C@@]21OC(=O)C(C)CC` (some centres not stated), the Potency entry in assay [1], in assay [2], in assay [3], in assay [4], in assay [5] and in assay [6] was “inactive” each time.
Take `Cc1cc(C)c(-n2cc(C)c3c(Cl)nc(C)nc32)c(C)c1`: the Potency result in assay [1], in assay [2], in assay [3], in assay [4], in assay [5] and in assay [6] was “inactive” each time.
On to `CNC(=O)COC(=O)N1CCC(CCc2ccc(Cl)cc2)CC1`, for which the Potency entry in assay [1], in assay [2], in assay [3], in assay [4], in assay [5] and in assay [6] was “inactive” each time.
`CNc1cc2[nH]c(=O)n(-c3ccc(NC(=O)NS(=O)(=O)c4ccc(Cl)s4)cc3)c(=O)c2cc1F`: the Potency entry in assay [1], in assay [2], in assay [3], in assay [4], in assay [5] and in assay [6] was “inactive” each time.
Regarding `C=CC(C)(C)c1[nH]c2ccccc2c1C[C@@H]1NC(=O)[C@H](C)NC1=O`, the Potency entry in assay [1], in assay [2], in assay [3], in assay [5] and in assay [6] was “inactive” in each case. Further, the Potency in assay [4] is 5.85 µM (active).
As for `O=C(Nc1nc2cc(C(F)(F)F)cc(NC3CC3)n2n1)c1cccnc1`, the Potency result in assay [1], in assay [2], in assay [3], in assay [4], in assay [5] and in assay [6] was “inactive” in each case.
Consider `O=S(=O)(c1ccccc1)N(CC(F)(F)F)c1ccc(C(O)(C(F)(F)F)C(F)(F)F)cc1`, for which the Potency entry in assay [1], in assay [2], in assay [3], in assay [4], in assay [5] and in assay [6] was “inactive” throughout.
On to `COc1cc(F)c(C(C)C)cc1-c1ccc(C(F)(F)F)cc1CN1C(=O)OC(c2cc(C(F)(F)F)cc(C(F)(F)F)c2)C1C` (configuration not stated), for which the Potency result in assay [1], in assay [2], in assay [3], in assay [4], in assay [5] and in assay [6] was “inactive” throughout.
As to `CN(C)CCn1cc(-c2ccc(F)cc2)c(-n2cccc2)n1`, the Potency entry in assay [1], in assay [2], in assay [3], in assay [4], in assay [5] and in assay [6] was “inactive” in each case.
Turning to `C=C(C)C(=O)O[C@H]1[C@H]2C(=C)C(=O)O[C@@H]2/C=C(\CO)CC/C=C(/C=O)[C@@H]1O`, the Potency entry in assay [1], in assay [2], in assay [3], in assay [4], in assay [5] and in assay [6] was “inactive” each time.
Regarding `CC1(C)CCC2(C(=O)OC3OC(COC4OC(CO)C(O)C(O)C4O)C(O)C(O)C3O)CCC3(C)C(=CCC4C5(C)CCC(OC6OCC(O)C(O)C6O)C(C)(C)C5CCC43C)C2C1O` (configuration not stated), the Potency result in assay [1] and in assay [2] was “inactive” throughout. In assay [3], the activity change, negative = inhibition was 0.58% [at 11.6 µM]. Besides, the activity change, negative = thiol reactive in assay [4] is 122% [at 11.5 µM]. The activity, negative = inhibition in assay [5] is -1.73% [at 11.6 µM]. Moreover, the redox activity (% of DA3003) in assay [6] is 18.7% [at 11.5 µM].
`Cc1nc(C#Cc2ccnc(Cl)c2)c(C)n1-c1ccc(OC(F)(F)F)cc1`: the Potency entry in assay [1], in assay [2], in assay [3], in assay [4], in assay [5] and in assay [6] was “inactive” throughout.
On to `O=C(Nc1ccc(N2C(=O)[C@@H]3[C@H](C2=O)[C@@H]2C=C[C@H]3C2)c(Cl)c1)c1ccccn1`, for which the Potency entry in assay [1], in assay [2], in assay [4], in assay [5] and in assay [6] was “inactive” each time. Also, in assay [3], the Potency was 19 µM (active).
Consider `O=C(Nc1cc(C(F)(F)F)ccc1N1CCCCC1)c1ccncc1`, for which the Potency entry in assay [1], in assay [2], in assay [3], in assay [4], in assay [5] and in assay [6] was “inactive” throughout.
On to `Fc1ccc(-n2cc(CCCCN3CCC4(CC3)OCc3ccccc34)c3ccccc32)cc1`, for which the Potency entry in assay [1], in assay [2], in assay [3], in assay [4], in assay [5] and in assay [6] was “inactive” in each case.
Take `O=C(O)c1ccc(S(=O)(=O)N(Cc2ccc(OC(F)(F)F)cc2)c2ncc(C(F)(F)F)cc2Cl)cc1`: the Potency entry in assay [1], in assay [2], in assay [3], in assay [4], in assay [5] and in assay [6] was “inactive” throughout.
As to `C=C(C(=O)OC)[C@@H]1CC=C2C=CC(=O)[C@H](C)[C@@]2(C)C1`, the Potency result in assay [1], in assay [2], in assay [3], in assay [4], in assay [5] and in assay [6] was “inactive” each time.
